# Assay results reported in the supplement of paper PMC8728848.
# Only a selection was taken, and the strongest signals are over-represented in it overall.
# How the values were obtained:
# Assay in all cases: glycan array binding signal (z-score within array); higher = stronger binding
# Details in all cases: glycan notation: IUPAC condensed, linker removed
# Gal6S(b1-4)Glc6S = target: Gal6S(b1-4)Glc6S
# Outline: (§1)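 Negative Z-scores can be read as non-binding. The Z-score is calculated within each array and then averaged across arrays of one protein sequence at different concentrations or buffers and across linkers. Arrays, 3228 in all, were curated from the Consortium for Functional Glycomics database and kept only where the protein sequence was available.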
# Gal6S(b1-4)GlcNAc = target: Gal6S(b1-4)GlcNAc
# Outline: as §1
# GalNAc(a1-3)Gal = target: GalNAc(a1-3)Gal
# Outline: as §1
# GalNAc(a1-3)GalNAc = target: GalNAc(a1-3)GalNAc
# Outline: as §1
# GalNAc(b1-3)GalNAc = target: GalNAc(b1-3)GalNAc
# Outline: as §1
# GalNAc(b1-4)Gal(b1-4)Glc = target: GalNAc(b1-4)Gal(b1-4)Glc
# Outline: as §1
# Glc(b1-4)Glc = target: Glc(b1-4)Glc
# Outline: as §1
# [1] = target: GlcNAc(a1-4)Gal(b1-4)GlcNAc
# Outline: as §1
# [2] = target: GlcNAc(a1-4)Gal(b1-4)GlcNAc(b1-3)Gal(b1-4)GlcNAc(b1-3)Gal(b1-4)GlcNAc
# Outline: as §1
# [3] = target: GlcNAc(a1-4)Gal(b1-4)GlcNAc(b1-3)Gal(b1-4)[Fuc(a1-3)]GlcNAc(b1-3)Gal(b1-4)[Fuc(a1-3)]GlcNAc
# Outline: as §1
# [4] = target: GlcNAc(b1-3)Gal(b1-4)GlcNAc(b1-2)Man(a1-3)[GlcNAc(b1-3)Gal(b1-4)GlcNAc(b1-2)Man(a1-6)]Man(b1-4)GlcNAc(b1-4)[Fuc(a1-6)]GlcNAc
# Outline: as §1
# [5] = target: GlcNAc(b1-4)GlcNAc(b1-4)GlcNAc
# Outline: as §1
# [6] = target: GlcNAc(b1-4)[GlcNAc(b1-6)]GalNAc
# Outline: as §1
# Kdn(a2-6)Gal(b1-4)GlcNAc = target: Kdn(a2-6)Gal(b1-4)GlcNAc
# Outline: as §1
# [7] = target: Man(a1-2)Man(a1-3)[Man(a1-2)Man(a1-6)]Man
# Outline: as §1
# [8] = target: Neu5Ac(a2-3)Gal(b1-3)GalNAc
# Outline: as §1
# [9] = target: Neu5Ac(a2-3)Gal(b1-3)GalNAc(b1-4)[Neu5Ac(a2-8)Neu5Ac(a2-3)]Gal(b1-4)Glc
# Outline: as §1
# [10] = target: Neu5Ac(a2-3)Gal(b1-3)GlcNAc(b1-3)GalNAc
# Outline: as §1
# [11] = target: Neu5Ac(a2-3)Gal(b1-3)[Fuc(a1-4)]GlcNAc(b1-3)Gal(b1-3)[Fuc(a1-4)]GlcNAc
# Outline: as §1
# [12] = target: Neu5Ac(a2-3)Gal(b1-4)[Fuc(a1-3)]GlcNAc(b1-2)Man
# Outline: as §1
# [13] = target: Neu5Ac(a2-3)Gal6S(b1-4)GlcNAc
# Outline: as §1
# Neu5Ac(a2-6)Gal(b1-4)Glc = target: Neu5Ac(a2-6)Gal(b1-4)Glc
# Outline: as §1
# [14] = target: Neu5Ac(a2-6)Gal(b1-4)GlcNAc(b1-2)Man(a1-3)[Neu5Ac(a2-6)Gal(b1-4)GlcNAc(b1-2)Man(a1-6)]Man(b1-4)GlcNAc(b1-4)GlcNAc
# Outline: as §1
# [15] = target: Neu5Ac(a2-6)Gal(b1-4)GlcNAc(b1-2)[Neu5Ac(a2-6)Gal(b1-4)GlcNAc(b1-4)]Man(a1-3)[GlcNAc(b1-4)][Neu5Ac(a2-6)Gal(b1-4)GlcNAc(b1-4)Man(a1-6)]Man(b1-4)GlcNAc(b1-4)GlcNAc
# Outline: as §1
# [16] = target: Neu5Ac(a2-6)Gal(b1-4)GlcNAc(b1-3)Gal(b1-3)GlcNAc
# Outline: as §1
# [17] = target: Neu5Ac(a2-6)Gal(b1-4)GlcNAc(b1-3)Gal(b1-4)GlcNAc(b1-3)Gal(b1-4)GlcNAc(b1-2)Man(a1-3)[Neu5Ac(a2-6)Gal(b1-4)GlcNAc(b1-3)Gal(b1-4)GlcNAc(b1-3)Gal(b1-4)GlcNAc(b1-2)Man(a1-6)]GalNAc
# Outline: as §1
# [18] = target: Neu5Ac(a2-6)Gal(b1-4)GlcNAc(b1-3)Gal(b1-4)GlcNAc(b1-6)[Gal(b1-3)]GalNAc
# Outline: as §1
# [19] = target: Neu5Ac(a2-8)Neu5Ac(a2-3)Gal(b1-3)GalNAc(b1-4)[Neu5Ac(a2-8)Neu5Ac(a2-3)]Gal(b1-4)Glc
# Outline: as §1
# [20] = target: Neu5Ac(a2-8)Neu5Ac(a2-8)Neu5Ac(a2-8)Neu5Ac(a2-3)[GalNAc(b1-4)]Gal(b1-4)Glc
# Outline: as §1
# [21] = target: Neu5Gc(a2-3)Gal(b1-4)[Fuc(a1-3)]GlcNAc
# Outline: as §1
# [22] = target: Neu5Gc(a2-6)Gal(b1-4)GlcNAc
# Outline: as §1
binder,measurement,setting,value
"Gal 10 (Homo sapiens), Q05315 (protein) MSLLPVPYTEAASLSTGSTVTIKGRPLVCFLNEPYLQVDFHTEMKEESDIVFHFQVCFGRRVVMNSREYGAWKQQVESKNMPFQDGQEFELSISVLPDKYQVMVNGQSSYTFDHRIKPEAVKMVQVWRDISLTKFNVSYLKR",glycan array binding signal (z-score),Gal6S(b1-4)Glc6S,-0.014
same,glycan array binding signal (z-score),Gal6S(b1-4)GlcNAc,-0.568
same,glycan array binding signal (z-score),GalNAc(a1-3)Gal,-0.104
same,glycan array binding signal (z-score),GalNAc(a1-3)GalNAc,-0.834
same,glycan array binding signal (z-score),GalNAc(b1-3)GalNAc,-0.693
same,glycan array binding signal (z-score),GalNAc(b1-4)Gal(b1-4)Glc,2.27
same,glycan array binding signal (z-score),Glc(b1-4)Glc,-0.17
same,glycan array binding signal (z-score),[1],-0.744
same,glycan array binding signal (z-score),[2],0.459
same,glycan array binding signal (z-score),[3],3.48
same,glycan array binding signal (z-score),[4],-0.014
same,glycan array binding signal (z-score),[5],-0.449
same,glycan array binding signal (z-score),[6],-0.956
same,glycan array binding signal (z-score),Kdn(a2-6)Gal(b1-4)GlcNAc,0.098
same,glycan array binding signal (z-score),[7],-0.68
same,glycan array binding signal (z-score),[8],-0.079
same,glycan array binding signal (z-score),[9],0.255
same,glycan array binding signal (z-score),[10],-0.378
same,glycan array binding signal (z-score),[11],1.14
same,glycan array binding signal (z-score),[12],2.57
same,glycan array binding signal (z-score),[13],-0.415
same,glycan array binding signal (z-score),Neu5Ac(a2-6)Gal(b1-4)Glc,-0.381
same,glycan array binding signal (z-score),[14],0.509
same,glycan array binding signal (z-score),[15],2.9
same,glycan array binding signal (z-score),[16],-0.312
same,glycan array binding signal (z-score),[17],3.41
same,glycan array binding signal (z-score),[18],-0.176
same,glycan array binding signal (z-score),[19],-0.741
same,glycan array binding signal (z-score),[20],0.562
same,glycan array binding signal (z-score),[21],0.205
same,glycan array binding signal (z-score),[22],-0.495
